# S1P3 antagonist = S1P3 (human) receptor antagonism | Q99500 | CHO S1P3 NFAT-BLA reporter, FRET fluorescence, antagonist mode | inhibition, % at 4.98 µM | hit rate 0.27% among 170,000 | AID 485;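 active = inhibition above the plate cutoff, the mean inhibition of test wells on that plate plus 3 SD, cut at about 28% in these data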;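 note: cells challenged with S1P at its EC80 of 0.8 µM; blue over green emission ratio from cleaved BLA substrate after 4 h stimulation; 0% = S1P-stimulated wells and 100% = unstimulated DMSO-only wells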
# EP2 antag = blocks the human prostaglandin E2 receptor EP2 | P43116 | C6 glioma cells expressing human EP2, cAMP TR-FRET; cells stimulated with saturating PGE2 | inhibition, % at 25 µM | hit rate 0.52% among 260,000;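 active = percent inhibition above 40 after rounding to a whole number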;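 note: rat C6 glioma host cells with rolipram phosphodiesterase inhibitor present; the protocol text gives 20 µM as final concentration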
# S1P4 antagonist = blocks the human S1P4 receptor | O95977 | S1P4-expressing cells, antagonist mode, reporter read-out | inhibition, % at 4.98 µM | hit rate 0.26% among 220,000 | AID 1510; in the data active = inhibition above about 29%;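 note: 0% = wells stimulated with agonist and 100% = vehicle wells without agonist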
# EP2 mod = EP2 receptor (human) modulation | hit rate 0.83% among 260,000 | EP2-expressing cells, cAMP HTRF FRET, PGE2 co-stimulation | P43116 | AID 940 | induction, % at 25 µM;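 active = compounds whose cAMP rise, as percent of the full-agonist control response, exceeds 60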;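 note: rat C6 glioma line stably carrying human EP2 under a CMV promoter; the protocol text gives 20 µM as final concentration; 100% = response of wells given 1 µM PGE2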
# S1P4 agonist = agonists of human S1P4 receptor | O95977 | AID 1509 | S1P4-expressing cell line, agonist reporter assay | hit rate 0.35% among 220,000 | activation, % at 4.98 µM; in the data active = activation above about 11%;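 note: 0% = DMSO vehicle and 100% = reference agonist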
# EP2 confirm = human EP2 receptor cAMP induction, negative in counter-screens. AID 1080. C6 glioma EP2 cells, cAMP HTRF induction; plus low (about EC15) PGE2 agonist. hit rate 47% among 1,300. calls only at 20 µM (by protocol). shares compounds with EP2 mod;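 active = cAMP induction above 50% in the main assay while under 30% in all four parallel counter assays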;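 note: rat C6 glioma cells stably expressing human EP2 receptor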
# S1P4 ag conf = human S1P4 agonism, confirmation; shares compounds with S1P4 agonist; S1P4 agonist cell-based reporter assay; activation, % at 4.98 µM; hit rate 7% among 740; in the data active = activation above about 12%;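 note: 0% = vehicle and 100% = full reference agonist response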
# S1P1 agonist = human S1P1 agonism as S1P4 agonist counter-screen. shares compounds with S1P4 agonist. S1P1 agonist cell-based assay, activation. activation, % at 4.98 µM. hit rate 4% among 740. AID 1563; in the data active = activation above about 21%;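 note: 0% = vehicle wells and 100% = reference agonist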
# Target sequence (P21453 whole entry, looked up): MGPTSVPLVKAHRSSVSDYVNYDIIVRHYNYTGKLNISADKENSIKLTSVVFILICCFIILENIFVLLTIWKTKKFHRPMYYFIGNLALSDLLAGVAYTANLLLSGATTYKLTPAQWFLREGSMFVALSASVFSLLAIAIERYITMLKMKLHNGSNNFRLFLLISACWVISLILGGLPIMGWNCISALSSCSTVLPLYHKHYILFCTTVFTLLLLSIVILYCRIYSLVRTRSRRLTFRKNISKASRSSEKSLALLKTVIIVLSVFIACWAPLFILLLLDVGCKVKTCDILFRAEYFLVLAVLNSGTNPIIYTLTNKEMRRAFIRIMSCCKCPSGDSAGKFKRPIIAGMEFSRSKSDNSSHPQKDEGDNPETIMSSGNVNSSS
# * hit, by the source's call; i = inactive; . = no result shown; + = active, no number; ! = not active in a repeat. The list is not random: actives were taken first. Their share in the collection is about 2%.
SMILES,S1P3 antagonist,EP2 antag,S1P4 antagonist,EP2 mod,S1P4 agonist,S1P4 ag conf,S1P1 agonist,others
Cc1cc(C)c(C(=O)/C=C/C=C/c2ccccc2)c(=O)[nH]1,19,7,-2,-4,1,.,.,
CCOC(=O)C1=C(C)Nc2nc(C)nn2C1c1ccc(C)cc1 (centres undefined),-2,9,-5,14,13*,-3,-9,
O=C(Nc1cccc2ccccc12)c1ccccc1,-6,11,7,-25,0,.,.,
COc1ccc(N=c2oc3cc(O)ccc3cc2C(=O)NCC2CCCO2)c(OC)c1 (centres undefined),-1,0,-51,4,71*,2,-1,
O=C(COc1ccccc1)N(Cc1ccccc1)c1nc(-c2ccccc2)cs1,.,11,-33,-4,1,.,.,
Cc1oc(C(C)(C)C)cc1C(=O)Nc1cccc(/C=C\C(=O)O)c1,8,17,-16,-55,2,.,.,
CC(C)CNS(=O)(=O)c1ccc(S(=O)(=O)N2CCC3(CC2)OCCO3)cc1,8,7,-8,-42,16*,-1,-5,
C=CCc1cccc2cc(C(=O)Nc3ccc(C)cc3C)c(=O)oc12,.,9,.,-5,.,.,.,
Cc1ccc(/C=N/n2c(C3CCCCC3)n[nH]c2=S)s1,-9,8,-10,22,21*,-1,0,
CCOc1cc(CNCCSc2nnnn2C)cc(Br)c1OCc1ccc(F)cc1,10,8,1,-14,41*,-1,-10,
O=c1[nH]c(/C=C2\C=Nc3ccccc32)c(O)n1Cc1ccccc1F,14,5,21,-57,3,.,.,
COc1ccc(C2CC(c3cccs3)=NN2C(=O)c2ccc(Br)o2)cc1 (centres undefined),1,9,-11,51,4,.,.,EP2 confirm=i
CCOC(=O)N1CCN(Cc2nc(-c3ccc(Cl)cc3)no2)CC1,.,16,-4,1,37*,-2,-3,
COc1cc(C#N)c(NC(=S)N2CCOCC2)cc1OC,-19,7,-3,14,24*,-2,-7,
Cc1cc(C2=NNC(=NC3CC3)SC2)c(C)n1-c1c(C)n(C)n(-c2ccccc2)c1=O,2,8,-9,15,15*,-2,-2,
CCN(CC)C(=O)Cn1cc(C(=O)C(=O)NCc2ccco2)c2ccccc21,-17,2,1,67*,13*,-1,4,EP2 confirm=i
Cc1nn(Cc2nnc(SCC(=O)Nc3cccc(C(F)(F)F)c3)n2C)c(C)c1[N+](=O)[O-],-6,5,13,-1,56*,-2,-5,
COc1ccccc1CNC(=O)C(C)n1nc(-c2cc(C)oc2C)cc(N)c1=O (centres undefined),.,7,.,-19,.,.,.,
COc1ccc(N2CC(O)=C(c3nc(-c4ccccc4)cs3)C2=N)cc1,4,14,0,-42,-1,.,.,
S=c1[nH]nc(C23CC4CC(CC(C4)C2)C3)n1Cc1ccco1,-7,23,1,73*,-2,.,.,EP2 confirm=+
Cc1ccc(-n2nnc3ccccc3c2=O)cc1C,40,9,-23,12,0,.,.,
COc1ccc(O)c(C2=Nc3ccccc3N=C(c3ccco3)C2)c1,.,30,-12,24,69*,-3,3,
COc1ccccc1CNC(=O)CSc1ccc(-c2ccncc2)nn1,-5,1,-2,-20,29*,-1,5,
CC(C)n1c(=NC(=O)c2ccco2)c(C#N)cc2c(=O)n3ccccc3cc21,-33,.,-30,10,12*,0,9,
Cc1cc(CNC(=O)c2c(-c3ccncc3)noc2C)c2[nH]c(C)c(C)c2c1,.,3,.,-70,.,.,.,
SMILES,S1P3 antagonist,EP2 antag,S1P4 antagonist,EP2 mod,S1P4 agonist,S1P4 ag conf,S1P1 agonist,others
COc1ccccc1NC(=O)N(Cc1ccccc1)C1=NCC(C)S1 (centres undefined),11,0,8,60,-1,.,.,
CN=C1S/C(=C\c2cc(C)n(-c3ccccc3F)c2C)C(=O)N1C,.,2,-35,-11,59*,89*,72*,
COc1ccc(-c2nnc(SCc3nnc(-c4cccs4)o3)n2CC2CCCO2)cc1 (centres undefined),-12,9,-11,6,57*,-1,5,
CCN(CC(=O)Nc1cc(C)nn1-c1nc(C)cc(C)n1)Cc1ccccc1,.,.,1,-32,195*,-2,1,
CCOc1ccccc1NC(=O)CN1CCN(c2nc(-c3cccc(OC)c3)cs2)CC1,.,10,.,-38,.,.,.,
Cc1cccc(/C=N/N(CCO)C2=NS(=O)(=O)c3ccccc32)c1,-2,6,-20,-26,-2,.,.,
COc1ccc(NC(=O)CSc2nc3ccccc3n2-c2ccccc2)c([N+](=O)[O-])c1,-3,9,-5,23,45*,-1,-3,
Cc1ccc(-n2c(SCC(=O)NC3CCCCC3)nnc2-c2ccco2)cc1,.,16,.,26,.,.,.,
COc1ccccc1NC(=O)CSc1nnc(-c2cccnc2)n1-c1cc(C)cc(C)c1,.,12,.,5,.,.,.,
CCOC(=O)CSc1ccc(-c2nc3ccccc3[nH]2)cn1,.,42*!,-3,-49,19*,-1,-5,
Cc1ccccc1NC(=O)c1oc2ccccc2c1C,.,11,.,-51,.,.,.,
CCOC(=O)c1ccc(NC(=O)CCc2nc(-c3ccccc3Cl)no2)cc1,-6,10,2,-15,12*,-2,0,
Cc1nc(NC(C)c2ccccc2)c2c3c(sc2n1)CCC3 (centres undefined),.,7,8,71*,1,.,.,EP2 confirm=i
CCOC(=O)/C(=C\c1ccc(Cl)cc1)c1nc2sc(C)c(C)c2c(=O)[nH]1,4,14,3,17,0,.,.,
O=C1CCCN1c1ccc(CNC2(c3ccccc3F)CCCC2)cc1,.,8,.,-21,.,.,.,
COc1ccccc1NC(=O)COC(=O)/C=C/c1ccccc1[N+](=O)[O-],-2,5,-8,-37,2,.,.,
O=S(=O)(O)[C@@H](c1ccccc1)[C@@H](O)c1ccccc1,.,14,.,-2,.,.,.,
NC(=O)c1sc2nc(-c3ccccc3)c3c(c2c1N)CCCC3,5,13,-12,50,-2,.,.,
CC1CCN(S(=O)(=O)c2cccc(S(=O)(=O)N3CCC(C)CC3)c2)CC1,.,21,.,-25,.,.,.,
COCCCNC(=O)C1CCN(C(=O)Nc2ccc(Cl)cc2)CC1,-22,8,-10,20,61*,-2,-5,
CCn1cc(/C=C/C(=O)Nc2c(C)nn(Cc3ccccc3C)c2C)cn1,-3,13,-19,18,20*,-1,3,
Cc1ccn2cc(-c3cc4cc(Br)ccc4oc3=O)nc2c1,.,14,.,-2,.,.,.,
CC(C)c1ccc(CN2CCc3c(nc(N4CCCCC4)[nH]c3=O)C2)cc1,.,.,.,-15,.,.,.,
O=C(c1c(F)cccc1F)N1CCCc2ccccc21,.,6,.,37,.,.,.,
COc1ccc(C)cc1S(=O)(=O)Nc1cccc2ccc(C)nc12,.,8,.,-108,.,.,.,
Cc1cc(C)c2cc(CN(Cc3cccnc3)C(=S)Nc3ccc(F)cc3)c(=O)[nH]c2c1,.,8,.,-26,.,.,.,
